# Experimental data taken from PubChem BioAssay AID743279 (National Center for Advancing Translational Sciences (NCATS), 2014).
# In all, about 360,000 compounds went through this assay and about 17,000 (4.7%) were called active. Not shown: some 5% with an inconclusive outcome. The sample holds actives, similar compounds and a random draw of the others, so the mix is not that of the screen. A number with no mark means an inactive call. Cut-off read from the data, not from the text of the source: active = activity change below about -50%; inconclusive = mostly about -30% to -49%; inactive = weaker than that.
# Experiment: qHTS for Inhibitors of Inflammasome Signaling: IL-1-beta AlphaLISA Primary Screen
# Settings: THP-1 LPS/ATP IL-1B secretion, 16 h; at 57.5 µM, stronger effect = lower value
# Outline: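 Secreted IL-1B measured by AlphaLISA bead assay after 16 h compound exposure of THP-1 cells; compounds (final up to 57.5 uM) added 1 h before LPS (250 ng/mL) and ATP (1.25 mM) stimulation; lower signal means less secretion.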
# % is set by controls: 0 for no effect and ±100 for the full control effect.
row,Compound,activity change
1,COCCCNc1ccn2nc(-c3ccc(CC(C)C)cc3)cc2n1,47%
2,c1ccc(C(c2ccccc2)N2CCN(Cc3nnnn3C3CCCCC3)CC2)cc1,20.1%
3,CCc1cc2c(NC(Cc3ccccc3)C(=O)O)ncnc2s1 (stereo not given),0%
4,COc1ccc([C@H]2CC(=O)C[C@@H](CCn3cc(CC4CCCC4)nn3)O2)cc1,10.9%
5,Oc1c(Cl)cc(Cl)cc1/C=N/c1ncn[nH]1,-20.2%
6,COc1ccc(/C=C(\C#N)C(=O)NCCCn2ccnc2)cc1,-1.26%
7,COc1ccc(-c2nn(-c3ccccc3)cc2/C=N/Nc2ccccn2)cc1OC,10.4%
8,CC(=O)c1ccc(Nc2nc(C(N)c3ccccc3Cl)cs2)cc1 (stereo not given),49.4%
9,CC(=O)c1cc(CN2CCC(n3nccc3NC(=O)c3ccccc3Cl)CC2)cs1,-15.4%
10,CCOC(=O)C1=NOC(Cn2cc(C(C)=O)c(=O)[nH]c2=O)C1 (stereo not given),-0.897%
11,O=C(Nc1ccccc1)c1ccccc1Br,9.09%
12,CCc1nc2c(OCCOc3ccccc3)cccn2c1N(C=O)Cc1ccc(OC)cc1,29.8%
13,Cc1nc(CN2CCN(C(=O)CCc3nnc(Cc4c[nH]c5ccccc45)o3)CC2)cs1,21.5%
14,CC1CC(C)CN(CC(=O)N2c3ccccc3CCc3ccccc32)C1 (stereo not given),-6.12%
15,CC(C)C(=O)NC(NC(=S)NC1CCS(=O)(=O)C1)C(Cl)(Cl)Cl (stereo not given),15.4%
16,CCCCNc1nc2c(c(=O)[nH]c(=O)n2C)n1CCOc1ccccc1,26.9%
17,CCOC(=O)c1c(-c2ccccc2)oc2cc(Br)c(O)cc12,0%
18,O=C(CCN1C(=O)c2ccccc2C1=O)C1=NN[C@@H]2C(=O)N(c3ccc(F)cc3)C(=O)[C@H]12,5.83%
19,CC1=C[C@H]2Cc3cc(C)cc(C)c3S(=O)(=O)[C@@H]2C=C1,-1.95%
20,CO[C@@H]1CN(C)C(=O)c2cc(NC(=O)Nc3cc(F)ccc3F)ccc2OC[C@H](C)N(C(=O)c2ccccn2)C[C@@H]1C,11%

row,Compound,activity change
1,C#CCOCCOCCOCCNc1nc(N2CCN(C(=O)Cn3cc(CCO)nn3)CC2)nc(N2CCN(C(=O)[C@H](CCCCN)n3cc(CCCC)nn3)CC2)n1,2.45%
2,NS(=O)(=O)c1ccc(NC(=O)COC(=O)CCc2c[nH]c3ccccc23)cc1,0%
3,Nn1cnnc1N/N=C/c1cc([N+](=O)[O-])c(Cl)cc1Cl,-61.8% (active)
4,Cc1csc(NC(=O)C2=COCCO2)n1,-3.32%
5,Cc1ccc(O)c(CNc2nc3ccccc3n2C)c1,-11.8%
6,CN(Cc1ccccc1)C(=O)CCC1CCN(C(=O)c2ccco2)CC1,-7.63%
7,Cc1cc(C)c2nc(N(CCN(C)C)C(=O)/C=C/c3cccs3)sc2c1,16.5%
8,COc1cc2nnn(-c3ccncc3)c2cc1OC,-22.1%
9,O=S(=O)(NCC1CCCO1)c1ccc2ccccc2c1 (stereo not given),1.02%
10,N#CCc1c[nH]c2ccc([N+](=O)[O-])cc12,-1.78%
11,CCOC(=O)N1C(=O)C[C@](Sc2ccc(C)cc2)(C(=O)OC)[C@H]1c1ccccc1,-13.1%
12,Cc1cccc(C)c1NC(=O)CN(C)C(=O)CCC(=O)c1ccccc1,-6.47%
13,CCN1/C(=C\c2ccc3ccccc3[n+]2CC)Sc2cc(C)ccc21,-99.7% (active)
14,CC1CCN(C(=O)CSc2nnc(-c3ccco3)n2N)CC1,3.36%
15,COC(=O)[C@]12CCCCC=C1N(Cc1ccco1)C(=O)[C@H](CC(=O)NCCCCc1ccccc1)C2,4%
16,O=C(Cn1cc(-c2nnnn2-c2ccc(Cl)cc2)c(=O)c2ccccc21)c1ccccc1,33.2%
17,CC(C)C(C)(C#N)NC(=O)CSc1nc2scc(-c3ccccc3)c2c(=O)[nH]1 (stereo not given),18.7%
18,CC(C)C[C@@H]1COc2cc(N3CCC[C@@H]3CO)ccc2S(=O)(=O)N1,24.4%
19,O=C(OC(C(=O)NC1CCCC1)c1ccc(F)cc1)c1ccno1 (stereo not given),-4.45%
20,COc1ccc2nc(N3CCN(C(=O)c4ccc([N+](=O)[O-])o4)CC3)sc2c1,-88% (active)

row,Compound,activity change
1,COCCN(C(=O)C(C)C)c1nnc(-c2ccc(C(C)(C)C)cc2)s1,-83.8% (active)
2,Cc1onc(NC(=O)c2ccc([N+](=O)[O-])o2)c1Br,-79.8% (active)
3,CCCCOCCCNC(=O)C[C@@H]1C[C@@]2(C(=O)OCC)CCCC=C2N(CCC2=CCCCC2)C1=O,-27.8%
4,FC(F)(F)c1nc(-c2ccccc2)ncc1-c1nnnn1-c1ccccc1,-66.2% (active)
5,CCOC(=O)C1(CCOc2ccccc2)CCN(Cc2ccc(C#CCCO)cc2)CC1,-57.7% (active)
6,O=C1OC(Cc2ccccc2)C(c2ccccc2)C1=O (stereo not given),-4.65%
7,CC(CC(=O)O)C(=O)c1ccc(Cl)c([N+](=O)[O-])c1 (stereo not given),-17.6%
8,O=C(NCC1CCCO1)c1cc2c([nH]c3ccccc32)c(-c2ccc(F)cc2)n1 (stereo not given),-10.2%
9,COc1ccc(NC(=O)C(C)N2c3cccc4cccc(c34)S2(=O)=O)c(OC)c1 (stereo not given),27.8%
10,O=C1c2ccccc2C(=O)C1C(=O)C1CC1,8.56%
11,CC(=O)c1ccc2c(c1)OCCOCCOc1ccc(C(C)=O)cc1OCCOCCO2,0%
12,CC(=O)Nc1cc(-c2cccc(CO)c2)cn2c(-c3cccc(C(F)(F)F)c3)cnc12,-13.6%
13,COC(=O)c1sccc1N/N=C(\C)c1ccc(F)c(Cl)c1,13.1%
14,O=C(O)c1ccc2c(=O)n3c(nc2c1)/C(=C/c1ccc(Cl)c([N+](=O)[O-])c1)CC3,-64.3% (active)
15,C/C(=N\Nc1nncc2ccccc12)c1ccc(Cl)c([N+](=O)[O-])c1,-6.54%
16,COc1cc(/C=C/CNC[C@H]2O[C@@H](n3cnc(C(N)=O)n3)[C@H](O)[C@@H]2O)ccc1O,-17.5%
17,CC/C(=C(/c1ccccc1)c1ccc(OCC[N+](C)(C)C)cc1)c1ccccc1,-61.5% (active)
18,CSc1nc(-c2ccccc2)nc(C(Cl)Cl)n1,-99.1% (active)
19,O=S(=O)(N1CCCCC1)N1CCNCC1,18.8%
20,Cc1ccc(NS(=O)(=O)c2ccc(C(C)(C)C)cc2)cn1,1.59%
